The supplement of paper PMC11732987, “Enantioselective OTUD7B fragment discovery through chemoproteomics screening and high-throughput optimisation” (Communications Chemistry, 2025)

molecular target: T1, USP22 (UniProt Q9UPT9); assay: log2 ratio of Biotin-Ahx-Ub-VS probe labelling (fragment/DMSO); higher = less target engagement (more negative = stronger competition), active = hit call of the paper (q ≤ 0.05, log2 ratio ≤ -1); settings: compound concentration: 200 uM; treatment time: 3 h
T1 sequence (whole entry): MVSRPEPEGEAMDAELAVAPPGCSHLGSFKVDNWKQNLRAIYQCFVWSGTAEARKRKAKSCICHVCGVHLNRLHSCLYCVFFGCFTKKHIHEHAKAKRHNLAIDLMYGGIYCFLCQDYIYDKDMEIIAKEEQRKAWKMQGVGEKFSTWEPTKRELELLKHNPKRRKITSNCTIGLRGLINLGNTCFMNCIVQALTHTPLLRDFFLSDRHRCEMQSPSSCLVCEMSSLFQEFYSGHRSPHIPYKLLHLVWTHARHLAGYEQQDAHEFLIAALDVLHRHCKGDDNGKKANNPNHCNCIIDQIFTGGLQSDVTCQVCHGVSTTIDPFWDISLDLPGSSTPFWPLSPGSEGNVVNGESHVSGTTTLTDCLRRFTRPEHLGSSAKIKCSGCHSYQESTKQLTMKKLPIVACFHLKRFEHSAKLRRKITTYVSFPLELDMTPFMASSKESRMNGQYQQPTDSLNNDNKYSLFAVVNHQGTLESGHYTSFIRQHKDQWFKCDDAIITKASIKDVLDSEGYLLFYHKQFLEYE
Experimental: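 Competitive ABPP in HEK293T cell lysate. Lysates were treated with each chloroacetamide fragment at 200 µM for 3 h, then with Biotin-Ahx-Ub-VS (0.5 µM, 1 h), NeutrAvidin-enriched and analysed by diaPASEF LC-MS/MS. Protein LFQ was median-normalised; average log2 ratio is fragment/DMSO from an unpaired t-test (n=3 treated, n=44 DMSO). Hits: q ≤ 0.05, log2 ratio ≤ -1, unique peptides ≥ 2.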

log2 ratio of Biotin-Ahx-Ub-VS probe labelling, inactive:
Cc1cccc(N2CCC(NC(=O)CCl)C2=O)c1 (stereo not given) 0.199, O=C(CCl)NC1CCOc2ccccc21 (stereo not given) -0.51, Cc1cccnc1NC(=O)C1CCN(C(=O)CCl)CC1.Cl 0.169, O=C(CCl)N1CCCC2CCCCC21 (stereo not given) -0.0228, O=C(CCl)N1CC2(CCOCC2)C1 0.0357, CC(=O)Nc1ccc(NC(=O)CCl)cc1 -0.0522, CC(NC(=O)CCl)c1noc(Cc2ccccc2)n1 (stereo not given) -0.322, CNC(=O)C1(NC(=O)CCl)CCCCC1 -0.0396, CN(CCC(O)c1ccc(Br)cc1)C(=O)CCl (stereo not given) -0.43, CS(=O)(=O)c1ccc(CNC(=O)CCl)cc1 -0.163, CN1c2ccccc2C(NC(=O)CCl)CS1(=O)=O (stereo not given) -0.303, O=C(CCl)N1CCCCCC1c1ncon1 (stereo not given) -0.0397, N#Cc1ccccc1N1CCN(C(=O)CCl)CC1 0.0569, Cc1ccc(CNC(=O)CCl)nc1C.Cl 0.00229, NC(=O)C(Cc1ccccc1)NC(=O)CCl (stereo not given) -0.0897, O=C(CCl)N1c2ccccc2NC(=O)C12CCCC2 0.00548, O=C(CCl)Nc1nc(-c2cccs2)cs1 -0.167, O=C(CCl)NC1CCS(=O)(=O)c2ccccc21 (stereo not given) -0.0769, Cc1ccc(CN(C)C(=O)CCl)o1 -0.454, O=C(CCl)N[C@H]1CCS(=O)(=O)c2ccccc21 -0.119, Cl.O=C(CCl)N1CCN(Cc2ccccc2)CC1 -0.403, O=C(CCl)NCc1ccc(N2CCOCC2)nc1 -0.181, Cc1ccc(C)c(Oc2ccc(CNC(=O)CCl)cn2)c1.Cl -0.856, O=C(CCl)N1CCC(C(O)c2ccc(F)cc2)CC1 (stereo not given) 0.13, CC(O)CC1CCN(C(=O)CCl)CC1 (stereo not given) 0.037, CN(C)C(=O)c1ccc(NC(=O)CCl)cc1 -0.0455, Cc1cccc(NC(=O)CCl)c1C -0.267, CC(NC(=O)CCl)c1csc(-c2ccccc2)n1.Cl (stereo not given) -0.723, O=C(CCl)NCc1ccc(N2CCOCC2)c(F)c1 -0.359, Cc1ccc(CC(CO)CNC(=O)CCl)cc1 (stereo not given) -0.0764, O=C(CCl)N1CCC2(CCC(O)CC2)CC1 -0.145, C[C@@H](NC(=O)CCl)c1cccc(C#N)c1 0.031, Cl.O=C(CCl)N1CCC(n2nc3ccccc3n2)CC1 -0.472, O=C(CCl)N1CCC(C(=O)N2CCCCCC2)CC1 -0.145, O=C(CCl)NC(Cn1ccccc1=O)c1ccccc1 (stereo not given) 0.298, Cc1cc(C(=O)NC2CCN(C(=O)CCl)CC2)no1 -0.208, O=C(CCl)N(C1CCCC1)C1CCS(=O)(=O)C1 (stereo not given) 0.236, O=C(CCl)N1CCOC2(CCC2)C1 0.184, O=C(CCl)Nc1ccc(F)cc1Cl -0.0369, CC1Cc2ccccc2N1C(=O)CCl (stereo not given) -0.161
